Laboratory results: PubChem BioAssay
Active and inactive are the calls of the source. Unless noted, no rule for the calls is given here.

Experiments:
[1] = anti-His antibody binders, primary screen, artefact control for SMM control protein annotation, biochemical, small-molecule microarray, 635 nm fluorescence (AID 1128); conditions: anti-His Alexa647 antibody binding, higher = more signal;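 also: score merges feature fluorescence with signal-to-noise for each printed compound spot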
[2] = system: Human papillomavirus type 1a E7 protein (residues 1-88); test: HPV1a E7 small-molecule binders, primary screen, biochemical, small-molecule microarray, residues 1-88, 635 nm (AID 1129); conditions: small-molecule microarray binding, fluorescence 635 nm; higher = more signal
[3] = molecular target: Focal adhesion kinase 1 (Homo sapiens) (UniProt Q05397); test: small-molecule microarray binders of FAK, primary screen, biochemical, 635/667 nm fluorescence, BSA, DTT (AID 1130); conditions: PTK2 binding, 635 nm fluorescence, higher = more signal;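 also: composite of spot emission at 667 nm and signal to noise over triplicate slides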
[4] = system: Fibrinogen (Alexa647-labelled); test: fibrinogen binders on compound microarrays, profiling panel, artefact control for SMM control-protein annotation, biochemical, small-molecule microarray, 635/667 nm fluorescence (AID 1131); conditions: fibrinogen-A647 binding fluorescence, higher = more signal;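 also: z-score merges 667 nm fluorescence with per-spot signal-to-noise over triplicate slides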
[5] = molecular target: Follistatin (Homo sapiens) (UniProt P19883); test: follistatin binders on small-molecule microarrays, primary screen, biochemical, small-molecule microarray, 635/667 nm fluorescence (AID 1132); conditions: FST binding, 635 nm fluorescence, higher = more signal
[6] = molecular target: Fibroblast growth factor 2 (Homo sapiens) (UniProt P09038); test: FGF2 binders on small-molecule microarrays, primary screen, biochemical, small-molecule microarray, 635/667 nm fluorescence (AID 1133); conditions: small-molecule microarray binding, FGF2, fluorescence 635/667; higher = more signal
[7] = mitochondrial membrane potential change in A549 cells, profiling panel, cell-based, JC-1 fluorescence, basal, 24 h, 100 nL (AID 1138); conditions: higher = more signal;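 also: A549 lung adenocarcinoma cells under basal conditions with no added stimulus; test concentration not given here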
Lefty1 = Lefty1 binders on small-molecule microarrays, primary screen, biochemical, small-molecule microarray, 635/667 nm fluorescence (AID 1139); conditions: small-molecule microarray binding, fluorescence 635/667; higher = more signal
[8] = system: wheat germ agglutinin (Triticum aestivum), Alexa647-labelled; test: wheat germ agglutinin binders on compound microarrays, profiling panel, artefact control for SMM control-protein annotation, biochemical, small-molecule microarray, 635/667 nm fluorescence (AID 1140); conditions: WGA-A647 binding, 635 nm fluorescence, higher = more signal;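 also: score merges 667 nm feature emission with signal to noise over triplicate slides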
[9] = molecular target: Luciferin 4-monooxygenase (Photinus pyralis) (UniProt P08659); test: firefly luciferase enzyme inhibitors, primary screen, biochemical, luminescence, purified enzyme, 2006 set (AID 1141); conditions: SteadyGlo luminescence, 30 min, higher = more signal, called active from +8 up or from −8 down;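 also: cell-free assay with purified firefly luciferase at 100 ng per well in PBS; test concentration not given here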
[10] = system: Wnt5a (protein binding on small-molecule microarray); test: Wnt5a binders on small-molecule microarray, primary screen, biophysical, 635/667 nm fluorescence (AID 1142); conditions: 635 nm fluorescence, higher = more signal;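 also: fluorescence read at 667 nm with signal to noise per printed feature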
[11] = cell viability in Huh7 cells, primary screen, cytotoxicity control for HCV replication inhibitor project, CellTiter-Glo luminescence, basal, 48 h (AID 1143); conditions: Huh7 HCV replicon, higher = more signal, called active from +8 up or from −8 down;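 also: Huh7 hepatoma cells carrying a hepatitis C replication reporter with no stimulus; test concentration not given here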
[12] = P. aeruginosa biofilm formation inhibitors, primary screen, PAO1 strain, BacTiter-Glo luminescence, LB-PBS (AID 1144); conditions: 12 h, higher = more signal
[13] = CREB reporter modulators without forskolin, primary screen, cell-based, PC12, CRE-LacZ reporter, unstimulated (AID 1145); conditions: no forskolin, luminescence, 4.5 h, higher = more signal, called active from +8 up or from −8 down
[14] = CREB reporter modulators under forskolin, primary screen, cell-based, PC12, CRE-LacZ reporter, forskolin-stimulated (AID 1146); conditions: luminescence, 4.5 h, higher = more signal, called active from +8 up or from −8 down;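 also: PC12 cells with 6xCRE LacZ reporter stimulated by forskolin 10 µM; beta-galactosidase reporter signal reflecting CREB driven transcription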
[15] = molecular target: Streptavidin (Streptomyces avidinii) (UniProt P22629); test: streptavidin binders on small-molecule microarray, primary screen, artefact control for SMM compound annotation, biophysical, 635/667 nm fluorescence (AID 1147); conditions: streptavidin binding, higher = more signal;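 also: signal reflects streptavidin binding to arrayed compounds as a control protein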
[16] = small-molecule binders of probe aInhba, primary screen, biochemical, small-molecule microarray, 635/667 nm fluorescence (AID 1148); conditions: higher = more signal;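 also: score merges 667nm spot fluorescence with signal-to-noise for antibody binding to printed compounds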
Torsin-1A (Homo sapiens) [17] = molecular target: Torsin-1A (Homo sapiens) (UniProt O14656); test: torsin A binders from cell lysate, primary screen, small-molecule microarray, wild-type, 635/667 nm (AID 1149); conditions: COS7 hTOR1A-WT lysate, 635 nm fluorescence, higher = more signal
Torsin-1A (Homo sapiens) [18] = molecular target: Torsin-1A (Homo sapiens) (UniProt O14656); test: small-molecule binders of mutant TOR1A in lysate, primary screen, cell lysate, small-molecule microarray, COS7 lysate, 635/667 nm fluorescence (AID 1150); conditions: COS7 hTOR1A mutant lysate, 635 nm fluorescence, higher = more signal;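 also: score pools 667 nm emission and signal to noise measuring lysate protein binding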
[19] = system: Sonic hedgehog protein (Shh); test: small-molecule binders of Shh protein, primary screen, biochemical, small-molecule microarray, 635/667 nm fluorescence (AID 1151); conditions: small-molecule microarray binding, 635 nm fluorescence; higher = more signal;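 also: Shh protein binding to compounds spotted on small-molecule microarray slides; score combines spot fluorescence intensity with signal-to-noise across triplicate slides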

Focal adhesion kinase 1 (Homo sapiens), sequence (Q05397 whole entry, looked up): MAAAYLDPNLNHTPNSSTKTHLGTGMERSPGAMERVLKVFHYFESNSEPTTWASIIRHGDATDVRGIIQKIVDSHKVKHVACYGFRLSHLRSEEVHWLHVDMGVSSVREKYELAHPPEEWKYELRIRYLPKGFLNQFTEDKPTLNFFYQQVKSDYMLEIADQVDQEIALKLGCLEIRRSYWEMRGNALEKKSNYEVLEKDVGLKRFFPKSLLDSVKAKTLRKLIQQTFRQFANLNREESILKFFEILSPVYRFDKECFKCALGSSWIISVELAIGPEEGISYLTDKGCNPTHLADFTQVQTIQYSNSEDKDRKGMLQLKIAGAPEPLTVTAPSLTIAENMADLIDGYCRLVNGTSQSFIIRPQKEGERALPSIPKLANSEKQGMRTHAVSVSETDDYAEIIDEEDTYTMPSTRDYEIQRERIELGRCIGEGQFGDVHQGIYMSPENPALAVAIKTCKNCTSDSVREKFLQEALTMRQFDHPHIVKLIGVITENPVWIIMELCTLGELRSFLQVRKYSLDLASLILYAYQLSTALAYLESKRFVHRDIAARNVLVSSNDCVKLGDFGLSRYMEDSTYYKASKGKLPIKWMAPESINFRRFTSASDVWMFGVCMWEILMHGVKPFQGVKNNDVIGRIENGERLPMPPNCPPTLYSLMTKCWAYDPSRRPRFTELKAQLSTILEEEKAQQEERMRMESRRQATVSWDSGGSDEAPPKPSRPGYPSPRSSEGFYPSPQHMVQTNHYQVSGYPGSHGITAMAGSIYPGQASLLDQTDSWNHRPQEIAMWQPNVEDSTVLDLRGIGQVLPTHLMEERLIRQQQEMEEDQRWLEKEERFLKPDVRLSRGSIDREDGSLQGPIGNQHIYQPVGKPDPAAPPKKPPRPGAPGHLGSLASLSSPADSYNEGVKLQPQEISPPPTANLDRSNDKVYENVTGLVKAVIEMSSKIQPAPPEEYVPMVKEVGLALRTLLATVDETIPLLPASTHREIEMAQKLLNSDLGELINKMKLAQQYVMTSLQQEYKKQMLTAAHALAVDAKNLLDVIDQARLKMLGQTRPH
Follistatin (Homo sapiens), sequence (P19883 whole entry, looked up): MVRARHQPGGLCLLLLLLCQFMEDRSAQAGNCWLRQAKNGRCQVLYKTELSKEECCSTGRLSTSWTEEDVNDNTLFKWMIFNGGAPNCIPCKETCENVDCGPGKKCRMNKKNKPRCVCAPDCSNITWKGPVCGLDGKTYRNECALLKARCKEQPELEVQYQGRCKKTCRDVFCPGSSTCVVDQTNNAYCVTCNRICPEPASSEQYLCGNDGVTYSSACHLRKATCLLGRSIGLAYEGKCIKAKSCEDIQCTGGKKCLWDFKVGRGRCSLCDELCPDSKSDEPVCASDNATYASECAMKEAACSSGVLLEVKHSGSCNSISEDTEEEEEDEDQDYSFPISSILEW
Fibroblast growth factor 2 (Homo sapiens), sequence (P09038 whole entry, looked up): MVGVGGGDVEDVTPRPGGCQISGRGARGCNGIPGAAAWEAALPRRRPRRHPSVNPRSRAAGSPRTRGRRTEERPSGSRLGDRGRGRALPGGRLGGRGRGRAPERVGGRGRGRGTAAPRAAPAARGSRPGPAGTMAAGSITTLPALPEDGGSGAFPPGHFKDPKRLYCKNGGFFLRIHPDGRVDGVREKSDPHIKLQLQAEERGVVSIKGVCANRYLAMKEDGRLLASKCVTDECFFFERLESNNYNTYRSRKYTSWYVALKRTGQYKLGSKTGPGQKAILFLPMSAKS
Luciferin 4-monooxygenase (Photinus pyralis), sequence (P08659 whole entry, looked up): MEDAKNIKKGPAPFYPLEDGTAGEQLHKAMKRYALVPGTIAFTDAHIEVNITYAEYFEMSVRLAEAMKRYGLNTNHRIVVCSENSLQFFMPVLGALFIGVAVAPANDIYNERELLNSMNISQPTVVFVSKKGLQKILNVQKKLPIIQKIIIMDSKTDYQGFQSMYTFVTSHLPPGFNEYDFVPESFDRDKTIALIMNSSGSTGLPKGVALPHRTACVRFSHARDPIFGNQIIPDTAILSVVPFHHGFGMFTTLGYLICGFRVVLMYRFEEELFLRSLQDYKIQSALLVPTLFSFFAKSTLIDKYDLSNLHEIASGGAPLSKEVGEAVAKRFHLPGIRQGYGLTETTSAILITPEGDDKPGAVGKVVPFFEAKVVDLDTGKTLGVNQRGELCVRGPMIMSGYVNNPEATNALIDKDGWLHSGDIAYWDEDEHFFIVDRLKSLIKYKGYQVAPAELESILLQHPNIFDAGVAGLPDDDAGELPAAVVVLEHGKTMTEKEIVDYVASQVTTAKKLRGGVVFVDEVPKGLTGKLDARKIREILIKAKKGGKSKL
Torsin-1A (Homo sapiens), sequence (O14656 whole entry, looked up): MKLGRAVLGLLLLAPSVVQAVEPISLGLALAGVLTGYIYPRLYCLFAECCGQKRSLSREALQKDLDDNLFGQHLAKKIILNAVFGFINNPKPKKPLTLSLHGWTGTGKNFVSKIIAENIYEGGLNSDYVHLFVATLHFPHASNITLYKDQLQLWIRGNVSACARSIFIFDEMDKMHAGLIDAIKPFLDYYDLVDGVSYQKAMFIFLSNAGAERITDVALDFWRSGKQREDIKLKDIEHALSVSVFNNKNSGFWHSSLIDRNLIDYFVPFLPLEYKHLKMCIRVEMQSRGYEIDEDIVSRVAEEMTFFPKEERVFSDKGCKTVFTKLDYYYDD
Streptavidin (Streptomyces avidinii), sequence (P22629 whole entry, looked up): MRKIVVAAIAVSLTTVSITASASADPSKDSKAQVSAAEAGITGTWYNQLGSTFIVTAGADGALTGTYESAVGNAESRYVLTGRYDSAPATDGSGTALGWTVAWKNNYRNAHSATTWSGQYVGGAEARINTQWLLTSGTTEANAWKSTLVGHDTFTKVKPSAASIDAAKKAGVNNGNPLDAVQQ

| SMILES | composite z-score [1] | composite z-score [2] | composite z-score [3] | composite z-score [4] | composite z-score [5] | composite z-score [6] | z-score [7] | composite z-score (Lefty1) | composite z-score [8] | z-score [9] | composite z-score [10] | z-score [11] | z-score [12] | z-score [13] | z-score [14] | composite z-score [15] | composite z-score [16] | composite z-score (Torsin-1A (Homo sapiens) [17]) | composite z-score (Torsin-1A (Homo sapiens) [18]) | composite z-score [19] |
| --- | --- | --- | --- | --- | --- | --- | --- | --- | --- | --- | --- | --- | --- | --- | --- | --- | --- | --- | --- | --- |
| C=CCNC(=O)[C@@H]1[C@H]2C(=O)O[C@H](c3ccccc3)[C@H](c3ccccc3)N2[C@H](c2ccccc2OCCO)[C@@]12C(=O)N(C(=O)OCCOC)c1ccc(C#CC3=CCCCC3)cc12 | 1.66 | 1.19 | 0.636 | 0.682 | 1.01 | 1.43 | -0.663 | 0.949 | 0.762 | -1.53 (inactive) | 0.18 | -4.3 (inactive) | -0.348 (inactive) | 0.0614 (inactive) | -1.49 (inactive) | 0.497 | -0.146 | 0.458 | 0.669 | 0.634 |
| CC1CC/C=C\[C@H]2OC34C=CCN(c5ccc6ccccc6c5)C(=O)[C@H]3N(C(CO)C(C)C)C(=O)[C@@H]4C2C(=O)O1 (stereo not given in full) | 1.22 | 0.29 | 1.33 | -1.01 | 0.136 | -0.282 | 0.254 | 0.0964 | 1.08 | -0.776 (inactive) | -0.257 | -0.0047 (inactive) | 1.27 (inactive) | -0.0939 (inactive) | -0.714 (inactive) | -0.217 | 0.0028 | -1.06 | -0.477 | 0.485 |
| CC1CC/C=C\[C@H]2OC34C=CCN(C(C)C)C(=O)[C@H]3N(CCCCCO)C(=O)[C@@H]4C2C(=O)O1 (stereo not given in full) | -1.07 | -1.71 | -0.6 | -1.29 | -0.985 | -1.17 | 1.68 | -1.42 | -0.892 | -1.39 (inactive) | -0.432 | -0.262 (inactive) | 1.39 (inactive) | 1.67 (inactive) | -0.478 (inactive) | -1.16 | -0.157 | -1.14 | -0.751 | -0.375 |
| C=C[C@H](COC(C)=O)NS(=O)(=O)c1ccc(Br)cc1 | 0.207 | -0.575 | -0.0533 | 0.382 | 1.27 | -0.0651 | 0.695 | 0.17 | 0.146 | -0.503 (inactive) | -0.0966 | 0.0651 (inactive) | -0.0168 (inactive) | 0.26 (inactive) | 0.678 (inactive) | 1.16 | -0.0762 | 0.119 | -0.214 | 0.382 |
| [N-]=[N+]=Nc1ccccc1[C@H]1OC(c2ccc(OCCCO)cc2)=N[C@@]1(CCS(=O)(=O)c1ccccc1)C(=O)N1CCCCC1 | 2.65 | 1.23 | 0.944 | 0.989 | 0.83 | -0.0535 | -1.11 | -0.0647 | 1.27 | -11.7 (active) | 0.375 | -4.28 (inactive) | -1.21 (inactive) | 0.47 (inactive) | -0.993 (inactive) | 1.89 | 0.153 | 0.456 | 1.01 | -0.678 |
| O=C1OCC=C[C@H]2OC34C=CCN(Cn5nnc6ccccc65)C(=O)[C@H]3N(CCCCCCO)C(=O)[C@@H]4[C@@H]12 (stereo not given in full) | 1.42 | -0.238 | 0.058 | -1.49 | -0.982 | -0.525 | 0.421 | -0.835 | -0.544 | -0.283 (inactive) | -0.277 | 0.205 (inactive) | 1.16 (inactive) | 0.0484 (inactive) | -0.116 (inactive) | -0.701 | 0.111 | -0.494 | -0.416 | -0.104 |
| [N-]=[N+]=NCc1ccccc1C[C@@]1(C(=O)NCCN2CCOCC2)N=C(c2ccc(OCCCO)cc2)O[C@@H]1c1ccccc1N=[N+]=[N-] | 1.4 | 1.19 | 1.05 | 0.957 | 0.423 | -0.498 | -0.183 | -0.165 | 0.963 | -5.91 (inactive) | 0.512 | -5.21 (inactive) | -0.503 (inactive) | 0.69 (inactive) | -1.46 (inactive) | 0.408 | 0.0906 | 0.5 | 1.73 | -0.492 |
| CCOC(=O)C[C@H]1[C@H](OC(=O)c2ccc(-c3ccccc3)cc2)[C@@H](NC(=O)C2CCCCC2)c2cc(OCCCO)ccc2N1C(=O)c1ccccc1 | 0.0672 | 0.755 | 0.559 | 0.845 | 0.461 | 0.406 | 0.0651 | 0.544 | 0.207 | 0.0421 (inactive) | 0.0722 | -0.0788 (inactive) | -0.376 (inactive) | -0.0247 (inactive) | 0.178 (inactive) | 0.947 | -0.133 | -0.0488 | 0.221 | 0.957 |
| CCOC(=O)C[C@H]1[C@H](OC(=O)c2ccc(-c3ccccc3)cc2)[C@@H](NC(=O)c2ccc3ccccc3n2)c2cc(OCCCO)ccc2N1C(=O)c1ccccc1 | 1.14 | 1 | 0.059 | 0.702 | 0.779 | 0.736 | -0.332 | 0.815 | 0.262 | 0.371 (inactive) | 0.111 | -0.727 (inactive) | 0.306 (inactive) | -0.477 (inactive) | -0.169 (inactive) | 0.968 | 0.109 | 0.448 | 0.397 | 0.861 |
| CN1C(=O)C2C(C1=O)C1C=C(c3ccc(CO)cc3)C2C(c2cccs2)N1Cc1cccc(OC(F)(F)F)c1 (stereo not given) | 1.87 | 1.25 | 0.726 | 1.02 | 0.942 | 0.384 | 0.38 | 0.733 | 0.661 | 0.117 (inactive) | 0.314 | -3.4 (inactive) | -0.656 (inactive) | -0.336 (inactive) | -1.55 (inactive) | 0.474 | 0.0689 | 1.13 | -0.0742 | 0.834 |
